Screening results as filed in PubChem.
ST2 IL33 inh: inhibitors of human ST2 (IL1RL1) binding to IL-33; Q01638; AlphaLISA ST2-Fc/biotin-IL-33 interaction, 1 h; inhibition, % for hits at 17 µM; 2.3% of 78,000 active; in the data active = inhibition above about 30%
Target sequence (Q01638 whole entry, looked up): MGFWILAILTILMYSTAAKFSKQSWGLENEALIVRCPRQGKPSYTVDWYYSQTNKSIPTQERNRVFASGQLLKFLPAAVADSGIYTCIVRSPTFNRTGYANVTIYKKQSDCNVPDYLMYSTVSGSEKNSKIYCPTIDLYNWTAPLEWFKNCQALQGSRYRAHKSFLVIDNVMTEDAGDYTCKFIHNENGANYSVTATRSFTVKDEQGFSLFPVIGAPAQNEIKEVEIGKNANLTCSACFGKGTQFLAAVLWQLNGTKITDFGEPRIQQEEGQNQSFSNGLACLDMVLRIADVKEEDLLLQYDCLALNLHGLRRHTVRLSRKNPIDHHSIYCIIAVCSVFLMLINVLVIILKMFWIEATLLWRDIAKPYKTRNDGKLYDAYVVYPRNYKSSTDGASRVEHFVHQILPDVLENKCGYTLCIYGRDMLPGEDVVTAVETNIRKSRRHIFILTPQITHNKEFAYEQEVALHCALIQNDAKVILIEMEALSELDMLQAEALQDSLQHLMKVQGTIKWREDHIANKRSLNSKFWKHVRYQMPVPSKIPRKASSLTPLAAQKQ
Hits are given with their value; – = inactive; ! = a repeat was not active. Only a selection was taken, and hits are over-represented in it overall.

SMILES | ST2 IL33 inh
Cc1ccccc1NC(=O)C1C2CCCCC21 (stereo not drawn) | –
O=S(=O)(c1ccc(Cl)cc1)c1nc(/C=C/c2ccccc2)oc1N1CCOCC1 | 31%
O=C1N(CCc2ccccc2)C[C@@H]2C[C@@H](c3cnc(-c4ccccc4)s3)N3CCC[C@@]123 | –
CN(C)C(=O)c1ccccc1I | –
COc1cccc(NC(=O)c2ccc(=O)n(Cc3ccc(F)cc3)c2)c1 | –
COc1ccc(NC(=O)Cc2ccccc2[N+](=O)[O-])cc1OC | –
O=C(Nc1ccc(Cl)cc1)N1Cc2[nH]cnc2C[C@H]1c1nc(-c2ccc(C(F)(F)F)cc2)no1 | –
CC(C)c1cc(C(=O)NC(Cn2ccnc2)C(C)C)nc2ncnn12 (stereo not drawn) | 30%
CCOc1ccc(CCNc2nc(CC(C)=O)ns2)cc1OCC | –
Cc1c(Cl)ccc2c1=NC(=O)C=2c1sc(Nc2ccc(Br)cc2)nc1O | –
CNC(=O)c1ccc(C)c([N+](=O)[O-])c1 | –
Cc1ccc(-n2cc(C(=O)NCC(=O)O)c3ccccc3c2=O)cc1C | –
CC1(C)CN(C(=O)c2cn(CC3CCCNC3)nn2)CCO1 (stereo not drawn) | –
CCC(=O)N1N=C(C)CC1(O)c1cccnc1 (stereo not drawn) | –
Cc1onc(-c2ccccc2Cl)c1C(=O)NCCSc1c[nH]c2ccccc12 | –
COCCOc1ccc(C(=O)N[C@@H]2CN(C(=O)NCc3ccccc3)CCC[C@H]2O)cc1 | –
CC(=O)c1sc(NC(=O)c2ccc(S(=O)(=O)N3CCc4ccccc43)cc2)nc1C | –
Cc1ccc(NC(=O)COc2ccc(Cl)cc2)cc1[N+](=O)[O-] | –
OCCC1CN(Cc2cccc3nonc23)CCN1Cc1ccccc1F (stereo not drawn) | –
Cc1c(NS(=O)(=O)c2ccc3c(c2)C(=O)c2ccccc2-3)c(=O)n(-c2ccccc2)n1C | –
O=C(NC(=O)c1ccccc1)Oc1ccc([N+](=O)[O-])cc1 | –
CCC(Cn1ccnc1)NC(=O)c1ccc2c(c1)nnn2C (stereo not drawn) | –
Cc1cccc(NC(=O)/C(C#N)=C/c2cc(C)n(-c3ccc(F)cc3)c2C)c1 | –
O=C(CSc1nc2c(c(=O)n1-c1ccc(Cl)cc1)SCC2)N1CCc2ccccc21 | –
C=CCN1C(=Nc2cccnc2)SCC1(O)c1ccc(OC)cc1 (stereo not drawn) | 61.0%
SMILES | ST2 IL33 inh
CCOC(=O)c1c(C)oc2cc(Br)c(OCC(=O)c3ccc(OC)cc3)cc12 | –
Cc1cccc(C(=O)Nc2ccc(NC(=O)c3ccc(C)c([N+](=O)[O-])c3)cc2)c1 | 32%
CC1(C)CC(=O)C2=C(C1)Nc1nc(SCc3ccccc3F)nn1C2c1cccs1 (stereo not drawn) | –
O=C(Nc1nc2ccccc2s1)c1cccc2ccccc12 | –
Cc1cccn2cc(C(=O)NCCc3nncn3C(C)C)nc12 | –
O=[N+]([O-])c1cc(Cc2ccccc2)ccc1O | 36%
O=C(C(Cc1ccccc1)N1C(=O)C2CCCCC2C1=O)N1CCN(c2ccc(F)cc2)CC1 (stereo not drawn) | –
CC1CN(C)C(C)c2c1oc1ccc([N+](=O)[O-])cc21 (stereo not drawn) | 43%
Cc1ccc(-c2noc([C@@H]3C[C@H](NS(=O)(=O)c4ccc(C)cc4)CN3C)n2)cc1 | –
COc1ccc(CCC(=O)NCCc2cccc(Cl)c2)cc1 | –
Cc1cccc(/C=C2\CS/C(=C\c3cccc(C)c3)C2=O)c1 | 55%
O=C(c1cn(CCC2CCCCC2)nn1)N1CCCC1c1ccccn1 (stereo not drawn) | –
O=C(NC1CCCCC1)c1cc2cc3ccc(Cl)cc3nc2o1 | 43%!
O=C1c2ccccc2C(=O)C1c1cccc2c1CCCC2 | –
COc1ccc2cc3cc(C(=O)Nc4cccc(C#N)c4)sc3nc2c1 | –
O=C(CSc1nnc(NC(=O)c2ccccc2)s1)Nc1ccc(Br)cc1 | –
COc1ccc2cc3cc(C(=O)NCC4CCCO4)oc3nc2c1 (stereo not drawn) | –
COc1cc(OC)c(/C=C2/C(=O)Nc3ccccc32)c(OC)c1 | –
Cc1csc(C(C)NC(=O)c2cn(C3CCCCC3)nn2)n1 (stereo not drawn) | –
CCN(CC)c1ccc(NC(=O)Cc2ccccc2)cc1 | 36%
COc1cccc([C@@H]2CCN(Cc3cnc(-c4ccccn4)nc3)C[C@H]2O)c1 | –
CCOC(=O)CC1CCCCN1C(=O)c1cn(C/C=C/c2ccccc2)nn1 (stereo not drawn) | –
CCN(CC)c1ccc(C2Oc3nc(SC)nnc3-c3ccccc3N2C(C)=O)c(OC)c1 (stereo not drawn) | 36%
COc1ccc(-c2nnc(N)o2)cc1 | –
Cc1nccc(-c2ccc(-c3ccc4c(c3)OCO4)cc2)c1-c1nn[nH]n1 | –
SMILES | ST2 IL33 inh
Cc1ccc(-n2c(SCC(=O)N3CCc4ccccc43)nc3c(c2=O)SCC3)cc1 | 97.0%!
O=[N+]([O-])c1cc(CN2CCOCC2)ccc1O | –
CN1CCN(CCNC(=O)c2ccc3c(Cl)c4c(nc3c2)CCCC4)CC1 | –
O=C(CN1C(=O)c2ccccc2C1=O)NC(c1ccccc1)c1ccccc1Br (stereo not drawn) | –
CCOC(=O)c1c(NC(=O)CSc2cn(C)c3ccccc23)sc2c1CCC2 | –
O=C1c2ccccc2C(=O)C1C1=Nc2ccccc2NC(c2ccccc2)C1 (stereo not drawn) | 31%!
Cc1ccc(C)c(C2C(C#N)=C(N)Oc3cc(N)ccc32)c1 (stereo not drawn) | –
Cn1c(C(=O)Nc2cccc(Cl)c2)cc2c(=O)n3ccccc3nc21 | –
O=C(NC1CCC(NC(=O)c2ccc(F)cc2)CC1)c1ccc(F)cc1 (stereo not drawn) | –
Cc1cc(Nc2ccccc2)nc(Nc2ccc(NC(=O)C3CCCCC3)cc2)n1 | –
O=C(c1cccc(F)c1)N1CCN=C1SCc1cccc(Cl)c1 | –
Cc1cc(N2CCN(c3cc(N4CCN(CCO)CC4)ccc3[N+](=O)[O-])CC2)c2ccccc2n1 | –
COc1ccc(OC)c(CN2CCN(c3ncnc4[nH]ccc34)CC2)c1 | –
CCSc1nc2c(c(=O)[nH]1)C(c1ccc(OC)cc1)C1=C(CCCC1=O)N2 (stereo not drawn) | –
O=C1NCC2(CCCN(c3nc(-c4ccccc4)nc4ccccc34)CC2)O1 (stereo not drawn) | –
CCOc1ccc(/C=c2\sc3n(c2=O)CN(c2cccc(C(C)=O)c2)CN=3)cc1 | 31%
Cc1ccc(N2C(=O)CSC2c2ccc(C(C)C)cc2)cc1 (stereo not drawn) | –
CN(C(=O)N1CCN(C(=O)N(C)c2ccccc2)CC1)c1ccccc1 | –
CCc1ccc(N2C(=O)CSC2c2ccc(Br)cc2)cc1 (stereo not drawn) | –
COc1cc(-c2ccc(NC(=O)c3ccco3)c(OC)c2)ccc1NC(=O)c1ccco1 | 31%
Cc1ccc(CN2CC[C@H](c3nnc(-c4cccnc4)o3)C2)cc1 | –
CCOC(=O)c1cnc2ccccc2c1Nc1cccc(Cl)c1 | –
O=[N+]([O-])c1ccc(N2CCOCC2)cc1NCCCO | –
COc1ccc(Nc2ncnc3c2cnn3-c2ccc(Cl)cc2)cc1Cl | –
O=C(Cn1c2ccccc2c(=O)c2ccccc21)Nc1ccccc1C(F)(F)F | 39%
SMILES | ST2 IL33 inh
COc1ccc(C2C(C#N)=C(N)Oc3n[nH]c(C)c32)cc1COc1ccccc1C (stereo not drawn) | –
Cc1ccnc(NC(c2ccc(N(C)C)cc2)c2ccc3cccnc3c2O)c1 (stereo not drawn) | 32%
O=C1C2[C@H](C(=O)N1c1cccc(Br)c1)C1c3ccccc3C2(C(=O)O)c2ccccc21 (stereo partly drawn) | –
Cc1ccccc1NC(=O)c1cccc(Br)c1 | –
CN(C(=O)CN1CCCC(C(=O)c2cc(F)ccc2F)C1)c1ccccc1 (stereo not drawn) | –
COc1ccc(C2=NNC(c3ccccc3)C2)c(O)c1 (stereo not drawn) | –
COc1cc(/C=C2/C(=O)NN(c3ccc(C)c(Cl)c3)C2=O)ccc1OCc1ccccc1 | 48.0%
O=C(NC(Nc1ccc(Cl)cc1)C(Cl)(Cl)Cl)c1cccnc1 (stereo not drawn) | –
